Data as given in PubChem BioAssay AID588676 (Johns Hopkins Ion Channel Center, 2011).
Among all 310,000 compounds or so, about 3,900 (1.3%) were called active. The sample holds actives, similar compounds and a random draw of the others, so the mix is not that of the screen.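 Rule for the calls: active = calcium-response B-score plate-corrected more than 3 library SD below zero, starting fluorescence within 5 deviations, no agonist response on first addition; inactive = the rest.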

These molecules were tested against Mas-related G-protein coupled receptor member X1 (Homo sapiens) (UniProt Q96LB2) (assay: antagonists of human MrgX1 receptor, primary screen, HEK293 cells, Fluo-4 calcium flux (AID 588676;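 for B-score: peak minus trough fluorescence over baseline after final BAM8-22 challenge near maximal dose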)). Conditions: Fluo-4, BAM8-22 antagonism, at 10 µM; active compounds read low.
Sequence of Mas-related G-protein coupled receptor member X1 (Homo sapiens) (Q96LB2 whole entry, looked up): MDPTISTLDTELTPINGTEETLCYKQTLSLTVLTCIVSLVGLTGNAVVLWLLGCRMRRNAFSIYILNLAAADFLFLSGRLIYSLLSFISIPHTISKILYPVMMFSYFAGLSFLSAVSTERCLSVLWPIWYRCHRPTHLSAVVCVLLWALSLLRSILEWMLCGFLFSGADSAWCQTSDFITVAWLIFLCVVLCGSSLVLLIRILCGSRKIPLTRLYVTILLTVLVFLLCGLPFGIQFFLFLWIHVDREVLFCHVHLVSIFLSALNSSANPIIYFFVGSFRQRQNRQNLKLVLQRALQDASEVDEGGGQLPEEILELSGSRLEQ
For `Fc1ccccc1COc1ccccc1CNCc1ccncc1`, the B-score was “inactive”.
For `O=C(COc1ccc(-n2cnnn2)cc1)Nc1ccccc1Cl`, the B-score was “inactive”.
In the case of `CCOC(=O)C1=C(O)/C(=C/c2cc(C)n(-c3ccccc3)c2C)N=C1C`, the B-score is reported as -4.95 (active).
With `Cc1ccccc1N1CC(C(=O)Nc2ccc(S(=O)(=O)N3CCCC3)cc2)CC1=O` (configuration not stated) the B-score was “inactive”.
`O=C(COC(=O)Cc1c[nH]c2ccccc12)NCCc1ccccc1` was tested, and the B-score was “inactive”.
For `Cc1ccc(CNC(=O)CCNS(=O)(=O)c2ccc(Br)s2)cc1`, the B-score was “inactive”.
With `Cc1ccc(C(=O)COC(=O)CCN2C(=O)C3C4CCC(C4)C3C2=O)cc1C` (configuration not stated) the B-score was “inactive”.
In the case of `O=C(NNC(=O)c1csc(-c2cccnc2)n1)Nc1ccc(Cl)cc1`, the B-score is reported as “inactive”.
For `Cc1ccc(S(=O)(=O)N2CCN(C(=O)N3CCOCC3)CC2)c(C)c1`, the B-score was “inactive”.
`O=C(COc1ccccc1)Nc1ccc(C(=O)N2CCCC2)cc1` was tested, and the B-score was “inactive”.
`COc1ccccc1Oc1nc(-c2cccnc2)nc2ccccc12` was tested, and the B-score was -5.1 (active).
For `CNC(=O)c1cccc2nc3ccccc3nc12`, the B-score was “inactive”.
With `C=CCn1nc(-c2ccccc2)c2c(C)onc2c1=O` the B-score was -6.96 (active).
For `Cc1ccc(C(c2nnnn2CS(=O)(=O)c2ccc(C)cc2)N2CCC(C)CC2)cc1` (configuration not stated), the B-score was “inactive”.
For `CCOC(=O)c1c(NC(=O)CSc2cn(CC)c3ccccc23)sc2c1CCC2`, the B-score was -6.48 (active).
`C=CCn1c(SCC(=O)/C(C#N)=C(\C)N)nc2sc(C)c(C)c2c1=O` was tested, and the B-score was “inactive”.
In the case of `CCOc1cc(C(=O)Nc2ncccn2)cc(OCC)c1OCC`, the B-score is reported as “inactive”.
For `O=C(Cn1c(-c2cncs2)nc2ccccc21)NC1CCCC1`, the B-score was -5 (active).
In the case of `COc1cccc2sc(N(CCCN(C)C)C(=O)C(c3ccccc3)c3ccccc3)nc12`, the B-score is reported as -7.14 (active).
For `C/C(=N/NC(=O)CC(=O)N/N=C(\C)c1ccc([N+](=O)[O-])cc1)c1ccc([N+](=O)[O-])cc1`, the B-score was “inactive”.
`S=C(NCc1ccc(Cl)cc1)NC12CC3CC(CC(C3)C1)C2` was tested, and the B-score was -5.44 (active).
With `COC(=O)c1c(NC(=O)c2c(Cl)cnn2C)sc(C)c1C` the B-score was -4.74 (active).
With `Cc1ccc(CNC(=O)C2CC(=O)N(C3CCCCCCC3)C2)cc1` (configuration not stated) the B-score was “inactive”.
In the case of `CC(=O)c1c(C)[nH]c(=S)c(C#N)c1-c1ccc(F)cc1`, the B-score is reported as “inactive”.
With `O=C(C1CCN(S(=O)(=O)c2cnc[nH]2)CC1)N1CCN(Cc2ccc3c(c2)OCO3)CC1` the B-score was -6 (active).
`CCC(=O)NC(NCC1CCCO1)C(Cl)(Cl)Cl` (configuration not stated) was tested, and the B-score was “inactive”.
`O=C(COC(=O)Cn1cnc2ccccc21)Nc1cccc2c1C(=O)c1ccccc1C2=O` was tested, and the B-score was “inactive”.
For `COc1cccc(OCCOc2cccc(/C=N/n3cnnc3)c2)c1`, the B-score was “inactive”.
In the case of `CCOC(=O)c1c(C)nc(-c2ccccc2)nc1NC(=O)C(C)C`, the B-score is reported as “inactive”.
`CCOC(=O)C1C(=O)NC(N2CCN(c3ccccc3)CC2)=NC1c1ccco1` (configuration not stated) was tested, and the B-score was “inactive”.
`COc1ccc2c(c1)[C@H]1[C@H](CO2)[C@H](c2ccccc2)[C@]2(C)C(=O)Nc3cc(F)c(F)cc3C(=O)N12` was tested, and the B-score was “inactive”.
In the case of `O=C(C1=C[C@H](C2CC2)C[C@H](OCc2ccc(CO)cc2)O1)N1CCN(Cc2ccccc2)CC1`, the B-score is reported as “inactive”.
`COCCC(=O)Nc1ccc2c(c1)CN(C(=O)CCOC)CC2` was tested, and the B-score was “inactive”.
For `CCOc1ccc(CCNC(=O)Nc2ccccc2)cc1OCC`, the B-score was “inactive”.
`Cc1cc(C)cc(NC(=O)C2CCN(c3nc(C)cc(C)n3)CC2)c1` was tested, and the B-score was “inactive”.
`O=S(=O)(NC1CCCCC1N1CCCCC1)c1ccc(Cl)cc1` (configuration not stated) was tested, and the B-score was “inactive”.
`Cc1c(CN2CCCCC2)c(O)n(CCO)c(=O)c1C#N` was tested, and the B-score was “inactive”.
For `O=C(O)CCCN1C(=O)c2ccccc2Sc2ncccc21`, the B-score was “inactive”.
For `Cc1c(S(=O)(=O)NC(C)c2ccccc2)c(=O)n(C)c(=O)n1C` (configuration not stated), the B-score was “inactive”.
With `CN1CCCN(S(=O)(=O)c2ccc3c(c2)OCCO3)CC1` the B-score was “inactive”.
For `O=C(Nc1cccnc1Cl)c1cc(-c2ccccc2O)on1`, the B-score was “inactive”.
With `COc1cc([N+](=O)[O-])ccc1NC(=S)N1CCN(c2ccccn2)CC1` the B-score was -5.85 (active).
With `Cc1cc(C(=O)NC2CCCc3c2cnn3-c2cccc(C)c2C)c(C)o1` (configuration not stated) the B-score was “inactive”.
`CC(=O)N1CCC(C(=O)OCc2ccc(Cl)cc2)(c2ccccc2)CC1` was tested, and the B-score was “inactive”.
With `CCOC(=O)CSc1nnc(-c2ccc([N+](=O)[O-])cc2)o1` the B-score was “inactive”.
`O=S(=O)(Nc1ccccc1Cl)c1cccc2nsnc12` was tested, and the B-score was “inactive”.
For `COc1ccccc1OCCNc1cc(N2CCOCC2)ccc1[N+](=O)[O-]`, the B-score was “inactive”.
For `COc1ccccc1NC(=S)N1CCC(NC(=O)C23CC4CC(CC(C4)C2)C3)CC1`, the B-score was “inactive”.
With `Cc1ccc(N2C(=O)C3C4C=CC(CC4)C3C2=O)cc1Br` (configuration not stated) the B-score was “inactive”.
With `COC(=O)[C@@H]1CC[C@H](C)[C@@H](c2ccc(C)cc2)N1C(=O)c1ccc(/C=N/O[C@H](C)c2cn([C@@H]3COC[C@H]3O)nn2)cc1` the B-score was “inactive”.
`CCOc1ccc(S(=O)(=O)NCCC(=O)N2CCCCCCC2)cc1` was tested, and the B-score was “inactive”.
For `Cn1cccc1C(=O)NNC(=O)COc1ccc(Br)cc1`, the B-score was -5.34 (active).
With `OCC1(Cc2ccccc2C(F)(F)F)CCN(Cc2ccncc2)CC1` the B-score was “inactive”.
In the case of `CC1CCC(NC(=O)CN(C)S(=O)(=O)c2ccc3c(c2)c(=O)n(C)c(=O)n3C)CC1` (configuration not stated), the B-score is reported as “inactive”.
For `NC(=O)CC[C@@H]1NC(=O)[C@@H]2CCCN2C(=O)c2cc([N+](=O)[O-])cc(F)c2NCCC[C@@H](C(N)=O)NC1=O`, the B-score was “inactive”.
`COc1ccc(Cl)cc1NC(=O)CNc1ccccc1F` was tested, and the B-score was “inactive”.
In the case of `COc1ccc(C(=O)Nc2c(N)nc(SCC(=O)N3CCC(C)CC3)[nH]c2=O)cc1OC`, the B-score is reported as -5.91 (active).
`CC(=O)c1cnn(-c2cc(Oc3ccc(F)cc3)ncn2)c1C` was tested, and the B-score was “inactive”.
`COc1cc2c(cc1OC)C(Nc1ccc(S(N)(=O)=O)cc1)=NC(C)(C)C2` was tested, and the B-score was “inactive”.
In the case of `CCCN(CC(=O)Nc1ccc(C(N)=O)cc1)CC(=O)Nc1ccccc1C`, the B-score is reported as “inactive”.
In the case of `Cc1cc(=O)oc2cc(NC(=O)C(C)Oc3ccccc3)ccc12` (configuration not stated), the B-score is reported as “inactive”.
`CC1=C/C(=N\OS(=O)(=O)c2ccccc2)C=CC1=O` was tested, and the B-score was -5.63 (active).
`COc1ccc(NC(=S)Nc2ccc(S(N)(=O)=O)cc2)c(C)c1` was tested, and the B-score was “inactive”.
In the case of `COc1ccc(CC(=O)NCc2nnc(SCC(=O)Nc3nccs3)n2C)cc1`, the B-score is reported as “inactive”.
With `CCc1nnc(NC(=O)CSc2nnc(Cc3ccccc3)n2-c2ccc(OC)cc2)s1` the B-score was “inactive”.
`Cc1ccc(S(=O)(=O)N(C)c2nc3ccccc3n3c(C(C)C)nnc23)cc1` was tested, and the B-score was “inactive”.
For `CCC(C)c1ccccc1N1CC(C(=O)N2CCN(S(=O)(=O)c3ccc(F)cc3)CC2)CC1=O` (configuration not stated), the B-score was -7.31 (active).
For `COc1ccc(C(=O)Nc2c(N)nc(SCC(=O)Nc3ccc(C(C)=O)cc3)[nH]c2=O)cc1`, the B-score was “inactive”.
`CCOC(=O)C1CCN(C(=O)COC(=O)C2CCN(S(=O)(=O)c3ccc4c(c3)OCCO4)CC2)CC1` was tested, and the B-score was “inactive”.
`CCCc1nnc(NC(=O)c2cc(OC)cc(OC)c2)s1` was tested, and the B-score was “inactive”.
With `Cc1cc(Br)ccc1NC(=O)c1cnc(N2CCN(c3ccccn3)CC2)c2ccccc12` the B-score was -5.72 (active).
In the case of `COc1ccc(Br)cc1/C=N/n1c(C)nnc1C`, the B-score is reported as “inactive”.
With `CC(C)N(Cc1ccccc1)C(=O)COC(=O)c1ccccc1SCC(=O)N1CCCC1` the B-score was “inactive”.
In the case of `COc1cc(-c2c(-c3ccc4c(c3)OCO4)noc2C)ccc1F`, the B-score is reported as “inactive”.
With `O=C(COc1ncnc2ccccc12)NC(=O)NCc1ccccc1` the B-score was “inactive”.
`COc1ccc(N2C(=O)C(CC(=O)Nc3ccccc3)N(Cc3ccc(OC)c(OC)c3)C2=O)cc1` (configuration not stated) was tested, and the B-score was “inactive”.
With `CCC(=O)NC(Nc1nc2ccc(C)cc2s1)(C(=O)OC)C(F)(F)F` (configuration not stated) the B-score was “inactive”.
With `CCOC(=O)N1CCN(C(=O)COc2ccc(Br)cc2)CC1` the B-score was “inactive”.
For `CN(C)S(=O)(=O)c1ccc(N2CCCC2)c(C(=O)Nc2cccc(F)c2)c1`, the B-score was “inactive”.
For `COc1ccc(C)cc1Nc1nc(C)nc2c1oc1ccccc12`, the B-score was “inactive”.
In the case of `CN(C)c1ccc(-n2cccc2/C=N/n2cnnc2)cc1`, the B-score is reported as “inactive”.
With `Cc1cc(N2C(=O)C(O)=C(C(=O)c3ccc(C)o3)C2c2ccc(OCc3ccccc3)cc2)no1` (configuration not stated) the B-score was “inactive”.
For `COc1ccc(CCNC(=O)C2CC3Cn4c(nc5cc(C)c(C)cc54)C3N2C)cc1` (configuration not stated), the B-score was “inactive”.
In the case of `NS(=O)(=O)c1ccc(NC(=S)Nc2ccc(Br)c(Cl)c2)cc1`, the B-score is reported as -5.41 (active).
For `Clc1ccc(C=NC23CN4CN(CN(C4)C2)C3)cc1`, the B-score was -6.85 (active).
In the case of `COc1ccc2cc(-c3[nH]ncc3CNCCn3nc(C)cc3C)ccc2c1`, the B-score is reported as “inactive”.
In the case of `COc1ccc(C(=O)NCc2nnc(SCC(=O)NC3=NCCS3)n2C)cc1`, the B-score is reported as “inactive”.
For `O=C(COC(=O)c1cnccn1)Nc1cccc2ccccc12`, the B-score was “inactive”.
With `Cc1ccc(C(=O)NC2CCN(C(=O)Nc3ccccc3Cl)CC2)cc1` the B-score was “inactive”.
In the case of `O=C(Nc1ncccc1O)c1ccc(S(=O)(=O)N2CCCCCC2)cc1`, the B-score is reported as “inactive”.
For `CC1CCC2CCCCC2N1C(=O)c1cc([N+](=O)[O-])cc([N+](=O)[O-])c1` (configuration not stated), the B-score was “inactive”.
With `COc1ccc([N+](=O)[O-])cc1NC(=O)COC(=O)/C=C/c1ccco1` the B-score was -24.1 (active).
In the case of `Cc1ccc(S(=O)(=O)CCC(=O)OCC(=O)N(C)C2CCS(=O)(=O)C2)cc1` (configuration not stated), the B-score is reported as “inactive”.
`O=C(CSc1nnnn1-c1ccc(O)cc1)N1N=C(c2ccc3ccccc3c2)CC1c1ccccc1` (configuration not stated) was tested, and the B-score was “inactive”.
In the case of `Cc1ccc(OCCCn2c(=O)oc3ccccc32)cc1`, the B-score is reported as “inactive”.
With `Cc1cc(=O)n2c3c(cccc13)CCC2` the B-score was “inactive”.
With `Cc1ccc(NC(=O)/C(=C/c2ccc([N+](=O)[O-])cc2)NC(=O)c2ccccc2)cc1` the B-score was “inactive”.
With `CN(C)CCn1c(=S)[nH]c2ccc(Cl)cc2c1=O` the B-score was -7.49 (active).
In the case of `C/C=C/C=C/C(=O)OCC(=O)Nc1ccc(Cl)cc1`, the B-score is reported as “inactive”.
With `O=C(c1cc(-c2ccc(Cl)s2)nc2ccccc12)N1CCOCC1` the B-score was “inactive”.
For `Cc1c(NC(=O)CCC2CCCCC2)cc(C(=O)N2CCOCC2)cc1[N+](=O)[O-]`, the B-score was “inactive”.
With `CCOc1ccccc1C1CC(c2ccccc2)Nc2nc(N)nn21` (configuration not stated) the B-score was “inactive”.
In the case of `COc1cc(C)c(Cl)cc1S(=O)(=O)n1ccnc1`, the B-score is reported as “inactive”.
For `NC1=NC(=O)C2(COC(c3ccccc3Cl)OC2)S1` (configuration not stated), the B-score was “inactive”.
In the case of `COc1ccc(CC(=O)c2ccc(O)cc2O)cc1OC`, the B-score is reported as “inactive”.
With `C=CCN1CC(C)/C(=N\O)CC1C` (configuration not stated) the B-score was “inactive”.
With `O=C(NCCCN1CCCC1=O)c1cccc(S(=O)(=O)NCc2ccccc2)c1` the B-score was “inactive”.
